Source: PubChem BioAssay AID1159580 (chemical genetic matrix, 2015)
Values joined by “and” are separate entries in the source; they are usually repeats but may differ in a detail not shown here. Equal entries are not always repeated. About 2,000 (36%) of roughly 5,500 compounds were called active. About 18% were inconclusive and are not listed. No stated cut-off is given here; in the data, active means normalized growth mostly below about 0.91 (no sharp cut-off); inconclusive means no clear call, values can overlap the other calls; inactive means mostly above about 0.92. This is one part of the list.

Assay: chemical genetic growth profiling, strain panel (AID 1159580);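 further: tested at 20 µM; growth read once vehicle control cultures reached saturation at 30 °C; 1 = growth at the plate median or of vehicle wells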
Conditions: S. cerevisiae deletion strains, growth OD

Measured: normalized growth

C#C[C@]1(O)CCC2C3CCC4=Cc5oncc5C[C@]4(C)C3CC[C@@]21C (stereo partly specified)
0.825 (active) and 0.957 (inactive): locus YHR030C, strain SLT2, stronger effect = lower value
0.729 (active) and 0.973 (inactive): locus YJL095W, strain BCK1, stronger effect = lower value
inactive: locus YAL021C, strain ccr4, stronger effect = lower value 1.05 | locus YAL026C, strain drs2, stronger effect = lower value 0.977 | locus YAL030W, strain snc1, stronger effect = lower value 0.94 | locus YBL061C, strain skt5, stronger effect = lower value 0.941 | locus YBR009C, strain hhf1, stronger effect = lower value 0.918 | locus YBR021W, strain FUR4, stronger effect = lower value 1.01 | locus YBR023C, strain chs3, stronger effect = lower value 0.958 | locus YBR171W, strain sec66, stronger effect = lower value 0.937 | locus YBR231C, strain swc5, stronger effect = lower value 0.966 | locus YBR279W, strain paf1, stronger effect = lower value 0.969 | locus YCL011C, strain gbp2, stronger effect = lower value 0.97 | locus YCL016C, strain dcc1, stronger effect = lower value 0.996 | locus YCL029C, strain bik1, stronger effect = lower value 0.919 | locus YCL061C, strain MRC1, stronger effect = lower value 0.943 | locus YCL069W, strain vba3, stronger effect = lower value 0.956 | locus YCR088W, strain abp1, stronger effect = lower value 0.943 | locus YDL005C, strain med2, stronger effect = lower value 0.954 | locus YDL035C, strain GPR1, stronger effect = lower value 0.94 | locus YDL040C, strain nat1, stronger effect = lower value 0.958 | locus YDL101C, strain DUN1, stronger effect = lower value 0.906 | locus YDL185W, strain tfp1, stronger effect = lower value 0.932 | locus YDL192W, strain arf1, stronger effect = lower value 0.933 | locus YDR001C, strain nth1, stronger effect = lower value 0.961 | locus YDR069C, strain doa4, stronger effect = lower value 0.96 | locus YDR137W, strain rgp1, stronger effect = lower value 0.859 | locus YDR150W, strain NUM1, stronger effect = lower value 0.929 | locus YDR162C, strain NBP2, stronger effect = lower value 0.866 | locus YDR195W, strain ref2 0.978 | locus YDR297W, strain sur2, stronger effect = lower value 0.937 | locus YDR334W, strain swr1, stronger effect = lower value 0.965 | locus YDR335W, strain msn5, stronger effect = lower value 0.95 | locus YDR388W, stronger effect = lower value 0.957 | locus YEL003W, strain gim4, stronger effect = lower value 0.932 | locus YEL037C, strain rad23, stronger effect = lower value 0.971 | locus YEL061C, strain CIN8 (second series), stronger effect = lower value 0.958 | locus YEL061C, strain CIN8, stronger effect = lower value 0.93 | locus YER015W, strain faa2, stronger effect = lower value 0.961 | locus YER016W, strain bim1, stronger effect = lower value 0.969 | locus YER110C, stronger effect = lower value 0.933 | locus YER111C, strain swi4, stronger effect = lower value 0.978 | locus YER167W, strain BCK2, stronger effect = lower value 0.939 | locus YFR010W, strain ubp6, stronger effect = lower value 0.927 | locus YGL078C, strain dbp3, stronger effect = lower value 0.962 | locus YGL167C, strain pmr1, stronger effect = lower value 0.942 | locus YGL173C, strain kem1, stronger effect = lower value 0.929 | locus YGL227W, strain vid30, stronger effect = lower value 0.958 | locus YGL240W, strain doc1, stronger effect = lower value 0.94 | locus YGL248W, strain PDE1, stronger effect = lower value 0.892 | locus YGL253W, strain hxk2, stronger effect = lower value 0.946 | locus YGR135W, strain pre9, stronger effect = lower value 0.999 | locus YGR252W, strain gcn5, stronger effect = lower value 0.99 | locus YHR013C, strain ard1, stronger effect = lower value 1.01 | locus YHR027C, strain rpn1, stronger effect = lower value 0.979 | locus YHR079C, strain IRE1, stronger effect = lower value 0.964 | locus YHR094C, strain hxt1, stronger effect = lower value 0.939 | locus YHR142W, strain chs7, stronger effect = lower value 0.888 | locus YIL073C, strain SPO22, stronger effect = lower value 0.871 | locus YJL092W, strain hpr5, stronger effect = lower value 0.934 | locus YJL095W, strain BCK1 (second series), stronger effect = lower value 0.976 | locus YJL115W, strain asf1, stronger effect = lower value 0.952 | locus YJL134W, strain LCB3, stronger effect = lower value 0.944 | locus YJL154C, strain vps35, stronger effect = lower value 0.961 | locus YJL164C, strain tpk1, stronger effect = lower value 0.973 | locus YJL168C, strain set2, stronger effect = lower value 0.941 | locus YJL187C, strain SWE1 (second series), stronger effect = lower value 0.904 | locus YJR043C, strain POL32, stronger effect = lower value 0.93
active: locus YBR229C, strain ROT2, stronger effect = lower value 0.898 | locus YDL074C, strain BRE1, stronger effect = lower value 0.725 | locus YDR101C, strain arx1, stronger effect = lower value 0.887 | locus YDR159W, strain sac3, stronger effect = lower value 0.839 | locus YDR318W, strain mcm21, stronger effect = lower value 0.891 | locus YDR392W, strain spt3, stronger effect = lower value 0.542 | locus YDR502C, strain sam2, stronger effect = lower value 0.887 | locus YER155C, strain BEM2 (second series), stronger effect = lower value 0.828 | locus YER155C, strain BEM2, stronger effect = lower value 0.903 | locus YGL086W, strain mad1, stronger effect = lower value 0.85 | locus YHR079C, strain IRE1 (second series), stronger effect = lower value 0.924 | locus YHR129C, strain ARP1, stronger effect = lower value 0.889 | locus YHR200W, strain rpn10, stronger effect = lower value 0.912 | locus YIL066C, strain RNR3, stronger effect = lower value 0.785 | locus YIL125W, strain kgd1, stronger effect = lower value 0.917 | locus YIR030C, strain dcg1, stronger effect = lower value 0.927 | locus YJL129C, strain trk1, stronger effect = lower value 0.83 | locus YJL166W, strain qcr8, stronger effect = lower value 0.899
